For 40 sequences, binding signal results are on record in PMC5700166.

This assay deals with T1, GST-Ap-NF-kB RHD (Exaiptasia pallida (Aiptasia), UniProt A0A913YAJ5 2-422).
T1 sequence: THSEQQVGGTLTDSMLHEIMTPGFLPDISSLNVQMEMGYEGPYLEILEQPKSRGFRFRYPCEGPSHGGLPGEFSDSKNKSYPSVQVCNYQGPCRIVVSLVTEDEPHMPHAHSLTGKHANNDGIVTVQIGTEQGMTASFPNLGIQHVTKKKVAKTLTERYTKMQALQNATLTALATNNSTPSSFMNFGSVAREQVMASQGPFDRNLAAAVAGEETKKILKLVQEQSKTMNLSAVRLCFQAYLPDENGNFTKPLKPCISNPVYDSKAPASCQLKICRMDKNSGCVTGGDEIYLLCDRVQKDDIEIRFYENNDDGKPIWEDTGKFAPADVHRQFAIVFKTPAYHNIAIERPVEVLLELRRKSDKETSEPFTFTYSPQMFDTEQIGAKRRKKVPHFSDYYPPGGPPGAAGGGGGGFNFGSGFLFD
Briefly: protein-binding microarray (PBM); PBM: ~300 nM protein, 6 mM HEPES pH 7.8, 80 mM KCl, 0.5 mM EDTA, 0.5 mM EGTA, 6% glycerol, 35 ng/ul poly-dIdC, 1% milk, 1 h, room temperature; Ap Aiptasia and Nv Nematostella (sea anemones) / Co Capsaspora / Aq Amphimedon (sponge) / Dm Drosophila / Hu human; RHD is the Rel homology domain; high values mean tight binding. The note with it: dsDNA, one strand shown.
Consider “CCGATTAACATCATCAGGGAAAATGATGTTAATCGGGTCTTGATTCGCTTGACGCTGCTG”, for which the binding signal was 2.12 z-score.

In turn, “CCGATTAACATCAGGGACAAAAATGATGTTAATCGGGTCTTGATTCGCTTGACGCTGCTG” had a binding signal of 2 z-score.

In turn, “CCGATTAACATCAGGTCGGGAAATGATGTTAATCGGGTCTTGATTCGCTTGACGCTGCTG” registered a binding signal of 1.76 z-score.

On to “CCGATTAACATCAATCGGGAAATTGATGTTAATCGGGTCTTGATTCGCTTGACGCTGCTG”, for which the binding signal is 1.3 z-score.

In turn, “CCGATTAACATCAGGGAAAAGGATGATGTTAATCGGGTCTTGATTCGCTTGACGCTGCTG” displayed a binding signal of 1.79 z-score.

As for “CCGATTAACATCAATTCCCGTACTGATGTTAATCGGGTCTTGATTCGCTTGACGCTGCTG”, the binding signal turned out to be 1.81 z-score.

In turn, “CCGATTAACATCAGATTTCTCCCTGATGTTAATCGGGTCTTGATTCGCTTGACGCTGCTG” showed a binding signal of 1.96 z-score.

With “CCGATTAACATCAATTTACCCACTGATGTTAATCGGGTCTTGATTCGCTTGACGCTGCTG”, the binding signal stood at 1.67 z-score.

In the case of “CCGATTAACATCAACTGGGAAAATGATGTTAATCGGGTCTTGATTCGCTTGACGCTGCTG”, the binding signal is 1.66 z-score.

In the case of “CCGATTAACATCAAGCGTTTCCCTGATGTTAATCGGGTCTTGATTCGCTTGACGCTGCTG”, the binding signal came to 2.29 z-score.

“CCGATTAACATCACTTTCCCAAATGATGTTAATCGGGTCTTGATTCGCTTGACGCTGCTG”: the binding signal was 1.27 z-score.

Sequence “CCGATTAACATCATCTGGGAAAATGATGTTAATCGGGTCTTGATTCGCTTGACGCTGCTG” registered a binding signal of 1.33 z-score.

“CCGATTAACATCAGGGACGGAAATGATGTTAATCGGGTCTTGATTCGCTTGACGCTGCTG”: the binding signal was found to be 2.7 z-score.

Take “CCGATTAACATCAGGGAAAAGAATGATGTTAATCGGGTCTTGATTCGCTTGACGCTGCTG”: the binding signal was 2.43 z-score.

“CCGATTAACATCAAATGTGGGAATGATGTTAATCGGGTCTTGATTCGCTTGACGCTGCTG”: the binding signal was 1.11 z-score.

In the case of “CCGATTAACATCAAAGCATTCCCTGATGTTAATCGGGTCTTGATTCGCTTGACGCTGCTG”, the binding signal was 2.32 z-score.

Regarding “CCGATTAACATCAACATGGGAAATGATGTTAATCGGGTCTTGATTCGCTTGACGCTGCTG”, the binding signal stood at 1.54 z-score.

Regarding “CCGATTAACATCAGGGAAAGGTATGATGTTAATCGGGTCTTGATTCGCTTGACGCTGCTG”, the binding signal worked out at 2.16 z-score.

For “CCGATTAACATCACCGCTTCCCTTGATGTTAATCGGGTCTTGATTCGCTTGACGCTGCTG”, the binding signal is 1.62 z-score.

“CCGATTAACATCATGCCCGGGAATGATGTTAATCGGGTCTTGATTCGCTTGACGCTGCTG” registered a binding signal of 1.55 z-score.

Regarding “CCGATTAACATCATGGTGGGAAATGATGTTAATCGGGTCTTGATTCGCTTGACGCTGCTG”, the binding signal is 1.25 z-score.

For “CCGATTAACATCAAATCGGGAAATGATGTTAATCGGGTCTTGATTCGCTTGACGCTGCTG”, the binding signal was determined as 1.42 z-score.

“CCGATTAACATCACATGGGAAACTGATGTTAATCGGGTCTTGATTCGCTTGACGCTGCTG” displayed a binding signal of 1.24 z-score.

On to “CCGATTAACATCACTCCCTAAAATGATGTTAATCGGGTCTTGATTCGCTTGACGCTGCTG”, for which the binding signal amounted to 1.35 z-score.

For the sequence “CCGATTAACATCATTTCCCTTGATGATGTTAATCGGGTCTTGATTCGCTTGACGCTGCTG”, the binding signal came out at 1.97 z-score.

The sequence “CCGATTAACATCAAACAGGGAAATGATGTTAATCGGGTCTTGATTCGCTTGACGCTGCTG” displayed a binding signal of 2.71 z-score.

The sequence “CCGATTAACATCACCCAGTTCCCTGATGTTAATCGGGTCTTGATTCGCTTGACGCTGCTG” registered a binding signal of 1.22 z-score.

Regarding “CCGATTAACATCATGGGGACGACTGATGTTAATCGGGTCTTGATTCGCTTGACGCTGCTG”, the binding signal stood at 3.56 z-score.

The sequence “CCGATTAACATCAAGCCCCCCCCTGATGTTAATCGGGTCTTGATTCGCTTGACGCTGCTG” came in with a binding signal of 5.25 z-score.

Sequence “CCGATTAACATCACGGTGGGAAATGATGTTAATCGGGTCTTGATTCGCTTGACGCTGCTG” gave a binding signal of 2.05 z-score.

Consider “CCGATTAACATCAGTACGGGAAATGATGTTAATCGGGTCTTGATTCGCTTGACGCTGCTG”, for which the binding signal was determined as 1.79 z-score.

“CCGATTAACATCAACATGGGAATTGATGTTAATCGGGTCTTGATTCGCTTGACGCTGCTG” came in with a binding signal of 1.01 z-score.

“CCGATTAACATCATGGAGGGAGGTGATGTTAATCGGGTCTTGATTCGCTTGACGCTGCTG”: the binding signal stood at 1.29 z-score.

Sequence “CCGATTAACATCATGGGAAGGTTTGATGTTAATCGGGTCTTGATTCGCTTGACGCTGCTG” had a binding signal of 1.34 z-score.

In the case of “CCGATTAACATCAGGGAAAGGAATGATGTTAATCGGGTCTTGATTCGCTTGACGCTGCTG”, the binding signal was 1.83 z-score.

In turn, “CCGATTAACATCAGAGTTTCCCATGATGTTAATCGGGTCTTGATTCGCTTGACGCTGCTG” came in with a binding signal of 3.08 z-score.

In the case of “CCGATTAACATCAGGGAATTAGATGATGTTAATCGGGTCTTGATTCGCTTGACGCTGCTG”, the binding signal worked out at 1.83 z-score.

For “CCGATTAACATCACATCTTTCCCTGATGTTAATCGGGTCTTGATTCGCTTGACGCTGCTG”, the binding signal amounted to 2.24 z-score.

“CCGATTAACATCAACTCGGGAAATGATGTTAATCGGGTCTTGATTCGCTTGACGCTGCTG”: the binding signal worked out at 1.08 z-score.

“CCGATTAACATCAACTTTCCCAGTGATGTTAATCGGGTCTTGATTCGCTTGACGCTGCTG”: the binding signal was determined as 1.05 z-score.
